# Compound activity as filed in PubChem.
# GPR151 activ: activators of human GPR151; 1% of 650,000 active; PathHunter beta-arrestin GPR151 cells, luminescence; activation, % at 11.2 µM; Q8TDV0; in the data active = activation above about 4.9%;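 also: 0% = median of compound wells and 100% = cells with positive control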
# MITF primary: human MITF inhibition, primary screen | AlphaScreen MITF homodimerization, bead proximity signal | inhibition, % at 2.6 µM | 0.91% of 650,000 active; in the data active = inhibition above about 50%;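 also: 0% = vehicle wells with protein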
# FBW7 activator: human FBW7 E3 ligase activation, primary screen; Q969H0; AlphaScreen FBW7–phospho-cyclin E peptide binding, activator screen; normalized activity (activation), % at 26.1 µM; 0.13% of 650,000 active; AID 1259310; in the data active = normalized activity above about 1.9%;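 also: purified mutant Fbw7 with reduced substrate affinity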
# Target sequence (Q969H0 whole entry, looked up): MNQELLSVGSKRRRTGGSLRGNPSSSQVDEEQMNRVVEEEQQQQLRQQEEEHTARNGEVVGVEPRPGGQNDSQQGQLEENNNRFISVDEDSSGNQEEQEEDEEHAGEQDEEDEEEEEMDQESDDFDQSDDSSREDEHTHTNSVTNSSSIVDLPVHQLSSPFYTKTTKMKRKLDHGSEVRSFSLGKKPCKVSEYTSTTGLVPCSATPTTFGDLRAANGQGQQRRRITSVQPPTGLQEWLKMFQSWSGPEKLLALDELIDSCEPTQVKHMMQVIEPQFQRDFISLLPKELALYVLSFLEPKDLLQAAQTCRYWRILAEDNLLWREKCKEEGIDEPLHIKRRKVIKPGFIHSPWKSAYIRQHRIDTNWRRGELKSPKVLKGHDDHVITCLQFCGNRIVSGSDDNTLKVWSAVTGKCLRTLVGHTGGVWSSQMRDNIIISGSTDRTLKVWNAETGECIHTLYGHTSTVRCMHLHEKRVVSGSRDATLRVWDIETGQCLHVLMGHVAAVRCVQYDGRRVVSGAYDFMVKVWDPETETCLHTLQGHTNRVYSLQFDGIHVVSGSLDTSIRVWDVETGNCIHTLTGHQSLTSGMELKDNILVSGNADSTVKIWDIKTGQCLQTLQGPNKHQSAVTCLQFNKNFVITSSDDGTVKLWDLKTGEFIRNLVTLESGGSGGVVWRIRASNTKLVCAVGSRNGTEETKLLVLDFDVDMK
# TEAD-YAP block: TEAD-YAP interaction inhibition; inhibition, % at 9.12 µM; 1.4% of 640,000 active; HEK-TIYL cells, TEAD-Gal4/YAP UAS-luciferase luminescence; in the data active = inhibition above about 32%;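 also: 0% = median of test compound wells and 100% = reference inhibitor wells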
# GPR151 confirm: confirmation of human GPR151 activators; 6,700 tested, under 10 active; shares compounds with GPR151 activ; GPR151 PathHunter beta-arrestin cells, luminescence, 90 min; % of EA-reagent control over plate median; AID 1508609; activation, % at 11.2 µM;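 active = mean percent activation across replicates above the confirmation screen cutoff of 4.91%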
# GPR119 counter: counter-screen for GPR151 activators: effect on human GPR119; shares compounds with GPR151 activ; GPR119 PathHunter beta-arrestin cells, luminescence, 90 min; 0 = compound-well median, 100 = enzyme-acceptor control; AID 1508611; activation, % at 11.2 µM; 0.3% of 6,700 active;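 active = mean percent activation in the counterscreen above 29.09%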;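 also: counterscreen on off-target GPR119 to flag nonselective hits from the GPR151 activator screen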
# Starred values were filed as active, the others as inactive; . = no result given. Sampled rows, rich in hits. Any-hit rate of the full collection: about 3.5%.
SMILES,GPR151 activ,MITF primary,FBW7 activator,TEAD-YAP block,GPR151 confirm,GPR119 counter
Cc1cnc(Nc2ccc3ncccc3c2)nc1NCCN(C(C)C)C(C)C,5.4*,-4.5,0.2,4.5,1.2,3.0
COCC1CCCCN1Cc1c(C(=O)N2CCCN(C)CC2)nc2sccn12 (stereo not drawn),15.4*,2.6,0.1,6.5,0.1,5.9
COc1ccc(CCNC(=O)CCC(=O)Nc2nc(-c3cc4cccc(OC)c4oc3=O)cs2)cc1OC,-1.1,-4.3,0.2,-30.7,.,.
CCCOC(=O)CN1C(=O)c2ccc(Br)cc2C1=O,8.7*,-1.4,0.1,-2.8,0.5,13.6
CCOC(=O)CSc1nnc(CSc2ncccn2)n1-c1ccccc1,10.8*,9.3,0.3,-6.2,1.4,4.4
CS(=O)(=O)N(CC(=O)Nc1cccc(F)c1)Cc1ccccc1,6.3*,12.0,-0.2,22.5,0.2,-0.6
CCNc1nc(NCC)nc(N/N=C/c2ccc(OC)c(OCc3ccccc3)c2)n1,-1.9,1.4,-0.3,10.1,.,.
Cc1nc(Sc2ccccc2)c2c3c(sc2n1)CCCC3,-0.1,1.1,0.0,-0.2,.,.
COc1ccc(C2C(C(=O)NCC3COc4ccccc4O3)c3ccccc3C(=O)N2c2ccc(OC)cc2)cc1 (stereo not drawn),7.2*,8.3,0.4,7.8,0.0,-8.2
COc1ccccc1N1C(=O)/C(=C\c2ccc(C)s2)C(=O)NC1=S,-0.3,0.4,-0.7,2.1,.,.
O=C(Cn1cncn1)N/N=C/c1ccccc1Cl,1.4,12.3,0.2,1.4,.,.
COc1ccccc1CNS(=O)(=O)c1ccc(F)c(C(=O)Nc2ccc(F)cc2)c1,5.4*,17.5,0.5,2.4,0.5,-8.5
Cc1ccc(NC(=O)Nc2cc(C)ccn2)cc1,-0.3,3.9,0.0,-26.1,.,.
C/C(O)=C\c1nc2ccccc2[nH]c1=O,6.9*,12.3,0.3,6.9,0.0,12.7
Cn1c(SCC(=O)Nc2ccc(F)c(F)c2)nnc1-c1ccccn1,2.7,2.9,0.4,-12.7,.,.
Cc1ccc(NC(=O)C(CC(=O)O)C2CCCO2)cc1 (stereo not drawn),18.6*,3.6,0.1,-4.7,0.9,-3.3
COc1ccc(CCNC(=O)c2cccc(N3CCCC3CO)n2)cc1 (stereo not drawn),8.7*,3.2,0.1,46.5*,-0.1,-6.9
COC(=O)c1ccccc1S(=O)(=O)C1CCN(C(=O)Nc2ccc(F)cc2F)CC1,5.0*,7.4,0.0,-4.3,-1.6,-13.4
CCCOc1ccc(N2C(=O)CC(NCC34CC5CC(CC(C5)C3)C4)C2=O)cc1 (stereo not drawn),5.2*,1.4,0.0,5.5,-0.7,-10.7
Cc1ccccc1CN1CCC(N2CCC(C(=O)NCC3CCCO3)CC2)CC1 (stereo not drawn),8.4*,6.1,0.0,9.5,0.5,18.3
CC(C)COCC(O)CCC(=O)NNC(=S)Nc1ccccc1 (stereo not drawn),6.5*,1.8,-0.3,-5.1,0.6,13.9
Cc1ccc(-n2c(SCC#N)nc3c(sc(=S)n3-c3cc(C)ccc3F)c2=O)cc1,2.3,-0.5,0.0,9.0,.,.
COc1ccccc1COCC(O)CNCCc1ccc(C(F)(F)F)cc1 (stereo not drawn),3.3,12.4,-0.2,5.3,.,.
CCn1c(C)cc(/C=C/c2oc3ccccc3[n+]2CC)c1C,-2.5,19.5,0.1,-5.5,.,.
COc1cccc(C(=O)Nc2nc3ccc(SC)cc3s2)c1OC,5.0*,-15.4,-0.1,-14.4,0.5,7.6
SMILES,GPR151 activ,MITF primary,FBW7 activator,TEAD-YAP block,GPR151 confirm,GPR119 counter
COc1ccc(/C=N/Nc2nncn2N)cc1OC,2.8,4.0,-1.2,-11.1,.,.
CC(=O)Nc1cccc(N=Cc2cc(Cl)cc(Cl)c2O)c1,5.7*,-4.1,0.1,-6.2,1.0,8.7
c1ccc(-n2cnc3c(NCCN4CCOCC4)nc(Nc4ncccn4)nc32)cc1,0.2,-1.3,-0.1,-3.1,.,.
O=C(Nc1ccc(-c2nc3cc(NC(=O)c4ccco4)ccc3o2)cc1)c1ccco1,0.6,9.8,0.2,-23.5,.,.
O=C(CCN1C(=O)S/C(=C\c2ccc(Cl)cc2)C1=O)Nc1ccc(C(=O)O)cc1,6.9*,15.5,0.2,1.2,-0.4,-7.3
Oc1ccc(-c2nc3cc4sc(-c5ccc(O)cc5)nc4cc3s2)cc1,0.1,6.8,0.0,12.2,.,.
